PubChem BioAssay AID504834 (National Center for Advancing Translational Sciences (NCATS), 2011)
Among all 320,000 compounds or so, about 22,000 (6.9%) were called active. Inconclusive results (about 27%) are left out. Only a selection was taken, and actives are over-represented in it overall. Values without a mark were called inactive. Calls come from the whole dose curve; as a rule, active = well fitted inhibition curve with a large enough effect; inconclusive = small, poorly fitted or top-dose-only effect, or another doubt; inactive = no such curve, though single readings can be large or run the other way.

assay: Primary qHTS for delayed death inhibitors of the malarial parasite plastid, 96 hour incubation; settings: P. falciparum luciferase reporter growth; series mostly up to 28.7 µM; activity change, negative = inhibition: at the top concentration
Text: The goal of this screen is to discover new antimalarial compounds that act by inhibiting the development of the apicoplast in the malarial parasite Plasmodium falciparum. The biochemical processes that make this organelle essential for erythrocytic stage parasites are not well understood. However, antibiotics such as azithromycin and tetracycline, which target the apicoplast translational machinery, have a potent antimalarial effect.
We have developed a cell-based assay that measures parasite growth based on the expression of an integrated copy of a firefly luciferase reporter. To detect small molecules that cause this "delayed death" phenotype, erythrocytes infected with the luciferase-expressing parasites were incubated with compounds for either one or two generations, corresponding to 48 and 96 hours, respectively. Compounds that inhibit parasite growth in the second generation, but not the first, should be enriched in antimalarials that target the apicoplast. Growth inhibition is detected by a decrease in luciferase activity.
Assay Provider: David Fidock and Eric Ekland, Columbia University
Keywords: NIH Roadmap, MLPCN, MLI, MLSMR, qHTS, NCGC, qHTS, malaria, luciferase, viability
Four microliters of infected erythrocytes (2% hematocrit, 0.05% parasitemia final concentration) in culture medium were dispensed and the plates incubated for 96 hours at 37 C in 5% CO2. Two microliters of luciferase detection reagent was added and luminescence was detected by a ViewLux (PerkinElmer) reader.
% is set by controls: 0 for no effect and ±100 for the full control effect; potency is the fitted concentration of half-maximal effect.

Compound | Potency | activity change, negative = inhibition [%]
CN(CCc1ccccn1)C1CCCN(S(=O)(=O)c2ccccc2Cl)C1 (configuration not stated) | – | -0.441
O=C(c1cc(=O)c2ccccc2o1)N1CCN(c2ccccc2)CC1 | – | -6.9
COC(=O)COc1ccc2c(c1C)O/C(=C\c1ccco1)C2=O | – | 86.9
Cc1ccc(S(=O)(=O)N2[C@@H](c3ccccc3F)C(C(=O)O)=CC[C@H]2c2ccc(Cl)cc2)cc1 | – | 59.7
CC(C)(C)OC(=O)NC(Cc1ccccc1)C(=O)NC(CSC1CCCCO1)C(=O)NN (configuration not stated) | – | -13.4
C/C(CC(=O)NCc1ccc(Cl)cc1)=N\NC(=O)COc1ccc(C)cc1Br | – | -1.16
Cc1n[nH]c(=O)c2c(NC(=O)CSc3cc(Cl)ccc3Cl)oc(C)c12 | – | 11.3
CCOC(=O)c1ccccc1NS(=O)(=O)c1c(C)nc2sccn2c1=O | 14.7 µM (active) | –
O=C(NNC(=O)c1ccco1)Nc1ccccc1 | – | 0.862
CC(C)Cc1nnc(NC(=O)CN2C(=O)NC3(CCCCC3)C2=O)s1 | – | -3.02
O=C(CNC(=O)c1cccnc1)N/N=C/c1cccnc1 | – | 32.2
Nc1nnn(CC(=O)N/N=C/c2ccccc2)n1 | – | 5.79
COc1ccc(NC(=O)CCNC(=O)Cn2cnc3sc4c(c3c2=O)CCCC4)cc1OC | – | 14.1
COc1ccc(C2CC(c3cccs3)=NN2C(=O)COC(=O)c2cc3ccccc3cc2O)cc1OC (configuration not stated) | – | 0
CCN1CCN(Cc2nc3c(c(=O)n(C)c(=O)n3C)n2CC(=O)c2ccccc2)CC1 | – | -12
Cc1noc(C)c1C(=O)OCC(=O)/C=C1\N(C)c2ccccc2C1(C)C | – | -15.2
CC1=CCC2C(=O)N(c3cccc(C(=O)NC(C)c4ccccc4)c3)C(=O)C2C1 (configuration not stated) | – | -2.07
O=C(Cc1ccc(-n2c(=O)[nH]c3ccccc3c2=O)cc1)N1CCN(c2cccc(Cl)c2)CC1 | – | 6.21
CCNC(=O)c1cnn(-c2ccccc2)c1-c1ccccc1 | – | -20
CN(C)c1ccc(Nc2c3c4c(cccc4n(C)c2=O)C(=O)c2ccccc2-3)cc1 | 5.22 µM (active) | –
CCOC1CCCCC1NS(=O)(=O)c1ccc(Cl)cc1 (configuration not stated) | 9.28 µM (active) | –
CCC(C)CCN1CCN=C1N(C)C (configuration not stated) | – | 51.7
Cc1ccc(-n2c(SCC(=O)NCCC3=CCCCC3)nc3n[nH]c(C)c3c2=N)cc1Cl | – | -13.5
CCOC(=O)c1sc2nc(C)nc(SCC(N)=O)c2c1C | – | -7.55
CCOC(=O)C1=C(O)/C(=C/c2cc(C)n(-c3ccccc3)c2C)N=C1C | 0.657 µM (active) | –
Cc1cc(N/N=C/c2ccccc2F)c2ccccc2n1 | – | 2.63

Compound | Potency | activity change, negative = inhibition [%]
COc1ccc(C(=O)Oc2ccc(-c3nnco3)cc2)cc1S(=O)(=O)N1CCOCC1 | – | 22.5
COc1ccc(S(=O)(=O)NCCc2c[nH]c3ccccc23)cc1OC | – | -7.21
Cc1ccc(O)c(NC(=O)c2cc(-c3ccco3)on2)c1 | – | 37.5
CS(=O)(=O)c1ccc(Cl)c(NC(=O)COC(=O)c2cccc(S(=O)(=O)N3CCCC3)c2)c1 | – | 36
CCOc1ncccc1C(=O)NNC(=O)c1cccc(S(=O)(=O)Nc2ccccc2OC)c1 | – | 9.01
COc1ccccc1CNC(=O)CCCn1c(=O)c2ccccc2n(CC(=O)NC2CCCC2)c1=O | 4.65 µM (active) | –
N#Cc1ccc(-c2ccc(F)cc2)nc1Sc1ccccc1 | – | -5.08
CCCN(CCC)c1nc2c(C)cccn2c(=O)c1/C=C1/SC(=S)N(Cc2ccco2)C1=O | 2.08 µM (active) | –
CC[C@]1(O)CC2CN(CCc3c([nH]c4ccccc34)[C@@](C(=O)OC)(c3cc4c(cc3OC)N(C=O)[C@H]3[C@@](O)(C(=O)OC)[C@H](OC(C)=O)[C@]5(CC)C=CCN6CC[C@]43[C@@H]65)C2)C1 (some centres not stated) | 0.262 µM (active) | –
CN(Cc1cccs1)C(=O)CN1C(=O)c2ccccc2S1(=O)=O | – | 121
NC(=S)Nc1c(Cl)cccc1Cl | – | -1.64
Cc1nnc(Nc2ccccc2F)s1 | – | 3.63
CCN(CC)C(=O)C1CCC(C)(C(=O)O)C1(C)C (configuration not stated) | – | -17
Cc1cc(C)cc(NC(=S)NCCCN2CCOCC2)c1 | – | 2.48
Cc1cc(=O)oc2cc(OCC(=O)Nc3nnc(C4CC4)s3)ccc12 | – | 24.1
CCOc1cc(C(=O)O)ccc1OCCOc1ccccc1 | – | 10.2
CCOC(=O)N1CCC(NC(=O)Cc2cn(C)c3ccccc23)CC1 | – | 34.3
Cc1ccc(Oc2nc3ccccc3n3c(C)nnc23)cc1 | – | -7.96
O=S(=O)(c1ccc(Cl)cc1)c1nc(-c2ccccc2F)oc1NCCN1CCOCC1 | – | -26.1
O=C(Cc1c(Cl)cccc1Cl)NC1CC1 | – | 0.175
NS(=O)(=O)c1ccc(CCNC(=O)NC2CCCCC2)cc1 | – | 9.49
COc1cc(OC)cc(C(=O)NNC(=O)CNC(=O)c2ccc(Br)o2)c1 | – | 12.7
Cc1cccc2cc3c(N)c(C(=O)N4CCCc5ccccc54)sc3nc12 | 11.7 µM (active) | –
COc1cc(OC)c2ccc(=O)oc2c1C(CCN1CCN(c2ccccc2)CC1)c1ccc2c(c1)OCO2 (configuration not stated) | 9.28 µM (active) | –
CC1CCCCN1C(=O)CCS(=O)(=O)Cc1ccccc1 (configuration not stated) | – | 0
COc1cc(OC)cc(C(=O)NCCCn2ccnc2)c1 | – | 30.8
